# Data from PubChem BioAssay (NCATS).
# Inconclusive results are not listed. The source made the active and inactive calls. Calls come from the whole dose curve; as a rule, active = well fitted inhibition curve with a large enough effect; inconclusive = small, poorly fitted or top-dose-only effect; inactive = flat fitted curve, though single readings scatter.
# Test system: KB-3-1
# Assay: Cytotoxic Profiling of Annotated Libraries Using Quantitative High-Throughput Screening (AID 1296008); note: nearly all actives have a fitted effect of over 60% in size
# Details: Five cell lines viability, CellTiter-Glo ATP luminescence, 48-72 h; max response: active compounds read low
# In short: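 Cells exposed to compounds for 48 or 72 hr at 37 degrees Celsius. Viability read as ATP-coupled luminescence with CellTiter-Glo after 10 min at room temperature.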
# % is set by controls: 0 for no effect and ±100 for the full control effect; potency is the fitted concentration of half-maximal effect.
Compound,max response,Potency,outcome
O=C(NC[C@H](O)CN1CCc2ccccc2C1)c1ccnc(NC2CCC2)c1,-4.24% (inactive),,
COc1ccc(NC(=O)c2ccc(-c3ccc(C(=N)N)cc3C)cc2)cc1N1CCN(C)CC1,-9.57% (inactive),,
C[C@@H]1O[C@@H](O[C@H]2[C@@H](OC(=O)[C@]34CCC(C)(C)CC3C3=CCC5[C@@]6(C)C[C@H](O)[C@H](O[C@@H]7O[C@H](CO)[C@@H](O)[C@H](O)[C@H]7O[C@@H]7OC[C@@H](O)[C@H](O)[C@H]7O)[C@@](C)(C(=O)O)C6CC[C@@]5(C)[C@]3(C)CC4)OC[C@H](O)[C@@H]2O)[C@H](O)[C@H](O)[C@H]1O[C@@H]1OC[C@@H](O)[C@H](O)[C@H]1O (stereo not given in full),,2.45 µM (active),
CC1=C2C[C@@]3(C)C(CCC[C@@H]3C)C(O)C2OC1=O (stereo not given in full),5.15% (inactive),,
CC#C[C@@H](CC(=O)O)c1ccc(OCc2ccc(CN3CCC4(C=Cc5ccccc54)CC3)s2)cc1,-9.33% (inactive),,
O=C(N[C@H]1CCN(C(=O)c2cc(C(F)(F)F)cc(C(F)(F)F)c2)[C@H](Cc2ccc(Cl)cc2)C1)c1ccnc2ccccc12,-7.03% (inactive),,
Cc1[nH]c2ccccc2c1CCNC(=O)c1cccs1,,,inactive
C=C[C@](C)(O)CC[C@H]1C(C)=CC(=O)[C@H]2C(C)(C)CCC[C@]12C,-5.31% (inactive),,
CNC(C)C(=O)NC(C(=O)N1CCCC1C(=O)Nc1snnc1-c1ccccc1)C1CCCCC1 (stereo not given),3.39% (inactive),,
C/C=C/C=C/C(=O)O[C@@H]1C=C2COC(=O)[C@]2(O)[C@@]2(C)CCCC(C)(C)[C@H]12,0.722% (inactive),,
